The nature of experiment [1]: NCI Yeast Anticancer Drug Screen. Data for the rad50 strain (AID 155).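 Further: 0% = growth of vehicle-only cultures of the same strain.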 The note with it: S. cerevisiae rad50 strain growth inhibition; at 50.0 µM; active compounds read high. The method in brief:
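Relative growth inhibition (compound vs vehicle) was measured in yeast with a defined repair-gene alteration.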

Experiment [2] is described as follows: NCI Yeast Anticancer Drug Screen. Data for the mec2-1 strain (AID 157). The note with it: S. cerevisiae mec2-1 strain, at 50.0 µM, active compounds read high. In short, it runs like this: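 Vehicle-treated cultures served as reference for growth inhibition of compound-exposed mec2-1 yeast.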
Experiment [3] in a line: NCI Yeast Anticancer Drug Screen. Data for the sgs1 mgt1 strain (AID 161).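 Further: 0% = growth of cultures given vehicle only.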 The note with it: S. cerevisiae sgs1 mgt1 strain, at 50.0 µM, active compounds read high. The method in brief: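 Mutant yeast exposed to compound; growth scored against vehicle-only wells.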
The nature of experiment [4]: NCI Yeast Anticancer Drug Screen. Data for the cln2 rad14 strain (AID 165).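 Further: 0% = growth equal to vehicle treated cultures.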 The note with it: S. cerevisiae cln2 rad14 strain, at 50.0 µM, active compounds read high. In short, it runs like this: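 Each compound was tested on cln2 rad14 yeast. Inhibition of growth was calculated against vehicle-exposed controls.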
Experiment [5] in a line: NCI Yeast Anticancer Drug Screen. Data for the bub3 strain (AID 167). The note with it: S. cerevisiae bub3 mutant strain, at 50.0 µM, active compounds read high. The method in brief:
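Screening used yeast with an engineered genetic alteration affecting cell cycle control. Compound-exposed cultures were compared with vehicle cultures, and reduced growth was taken as inhibition.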

A short description of experiment [6]: NCI Yeast Anticancer Drug Screen. Data for the mlh1 rad18 strain (AID 175). The note with it: S. cerevisiae mlh1 rad18 strain growth inhibition; at 50.0 µM; active compounds read high. The method in brief:
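Vehicle-treated cultures served as the reference for growth inhibition in a yeast strain carrying DNA damage repair alterations exposed to each compound.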

About 79,000 compounds went through this panel and 15% of them were active in at least one assay; those are over-represented in the sample as a whole. A number with no mark means an inactive call. Calls of active or inactive are those of the source. No stated cut-off is given here; in the data, active means growth inhibition above about 70%; inactive means the rest. Where a SMILES comes first, the peptide text is derived from it. [ ]: non-standard residue; d: D form. ξ: configuration not given here. ξV = CC(C)C(N)C(=O)O

As for `COc1ccccc1C(CC(=O)c1ccccc1)Sc1ccccc1N` (stereo not drawn), the growth inhibition in experiment [1] was 26.9%; in experiment [2], 33.9%; in experiment [3] it was 38.8%; in experiment [4], 4.1%; in experiment [5], 26.4%; in experiment [6], 12.3%.
Turning to `COc1ccc(/C(C#N)=C/c2ccc(N(C)CCC#N)cc2)cc1`, the growth inhibition in experiment [1] is 28.2%; in experiment [2], -24.1%; in experiment [3], 24.2%; in experiment [4], -8.75%; in experiment [5], 15.2%; in experiment [6], 24.5%.
Turning to `CC(=O)OCC1OC(n2cc(F)c(=O)[nH]c2=O)C(OC(C)=O)C1OC(C)=O` (stereo not drawn), the growth inhibition is 28.9% in experiment [1]; 3.2% in experiment [2]; -13.1% in experiment [3]; 43.2% in experiment [4]; -16.4% in experiment [5]; -26.4% in experiment [6].
For the compound `O=C(c1ccccc1)C(c1ccccc1)S(=O)(=O)N1CCOCC1` (stereo not drawn), the growth inhibition in experiment [1] is 1.3%; in experiment [2], 13.3%; in experiment [3], 2.85%; in experiment [4] it was -13.1%; in experiment [5] it was -11.6%; in experiment [6] it was -7.65%.
As to `CC(=O)CCc1ccc2c(c1)OCCO2`, the growth inhibition in experiment [1] is 27.9%; in experiment [2] it was -10.7%; in experiment [3], -7.55%; in experiment [4] it was -83.2%; in experiment [5] it was -3.8%; in experiment [6], -20.9%.
Consider `CC(=O)CC(C)(C)NC(=S)NCCO`, for which the growth inhibition in experiment [1] is 1.2%; in experiment [2] it was -26.5%; in experiment [3], 2%; in experiment [4], -29.4%; in experiment [5] it was -8.85%; in experiment [6], -13.4%.
`CC(=O)c1cc([N+](=O)[O-])c(O)cc1O`: the growth inhibition in experiment [1] is 36.1%; in experiment [2], 2.25%; in experiment [3], 18.1%; in experiment [4] it was -16.8%; in experiment [5], 25.9%; in experiment [6], 41%.
For `COc1cc2cc(-c3ccccn3)nc(N)c2cc1OC`, the growth inhibition in experiment [1] is 29.2%; in experiment [2], 9.35%; in experiment [3] it was 39.5%; in experiment [4], 2.55%; in experiment [5], -1.5%; in experiment [6] it was 9.95%.
Take `O=C1CSc2ccncc2N1`: the growth inhibition in experiment [1] was 13.8%; in experiment [2], 2.9%; in experiment [3], 13.5%; in experiment [4] it was 11.4%; in experiment [5], 15.2%; in experiment [6], 24.1%.
`CC(C)C(N)C(=O)NCC(=O)NCC(=O)O` (stereo not drawn) (H-[ξV]-Gly-Gly-OH): the growth inhibition in experiment [1] is -9.4%; in experiment [2], -22.2%; in experiment [3], -20.4%; in experiment [4] it was -8.15%; in experiment [5] it was -28.8%; in experiment [6], -23.4%.
`CC1=C2CC/C(C)=C/CCC3(C)OC3CC/C(C)=C/C2OC1=O` (stereo not drawn): the growth inhibition in experiment [1] was -8.7%; in experiment [2], -21.9%; in experiment [3], 13.3%; in experiment [4], 15.6%; in experiment [5], 5.25%; in experiment [6] it was -20.1%.
In the case of `C/C(=C1/CCOC1=O)c1cccc(/C(C)=C2\CCOC2=O)c1`, the growth inhibition in experiment [1] was 3.9%; in experiment [2] it was 3.55%; in experiment [3], -3.05%; in experiment [4], -29.4%; in experiment [5] it was 5.35%; in experiment [6], 2.75%.
Regarding `O=[N+]([O-])Cc1ccc(Cl)cc1`, the growth inhibition is 4.6% in experiment [1]; 18.4% in experiment [2]; 13.1% in experiment [3]; -33% in experiment [4]; -19.7% in experiment [5]; 15.6% in experiment [6].
On to `CCn1c2ccccc2c2ccc(N=Nc3ccccc3)cc21`, for which the growth inhibition in experiment [1] is 36.8%; in experiment [2], 12.6%; in experiment [3], 19.2%; in experiment [4] it was -1.75%; in experiment [5], 22.8%; in experiment [6] it was 17.8%.
With `CCCCCCCC(NC(C)=O)(C(=O)OCC)C(=O)OCC`, the growth inhibition in experiment [1] is -9.25%; in experiment [2] it was -19.1%; in experiment [3] it was -4.55%; in experiment [4], -29.9%; in experiment [5] it was 6.75%; in experiment [6] it was -28.8%.
As to `Cc1c(O)c(=O)ccn1CCN`, the growth inhibition in experiment [1] was 5.65%; in experiment [2], -8.35%; in experiment [3] it was 2.6%; in experiment [4], -34%; in experiment [5] it was -9.7%; in experiment [6], 5.8%.
`NC(=O)/N=C/c1c(O)c2ccccc2oc1=O`: the growth inhibition is 9.6% in experiment [1]; -0.8% in experiment [2]; -11.6% in experiment [3]; -3.35% in experiment [4]; -42% in experiment [5]; -3.1% in experiment [6].
`CC(C)CCCC(C)C1CCC2C3CCC4=C/C(=N/O)CCC4(C)C3CCC12C` (stereo not drawn): the growth inhibition in experiment [1] was 40.2%; in experiment [2], 12.2%; in experiment [3], 40.8%; in experiment [4] it was 34.5%; in experiment [5] it was 25.2%; in experiment [6], 32.6%.
On to `CCN(CC)CCSc1cc(C)c2ccc(N)nc2n1`, for which the growth inhibition in experiment [1] was -5.65%; in experiment [2], -24%; in experiment [3] it was 6.6%; in experiment [4] it was 15.1%; in experiment [5], 8.6%; in experiment [6] it was -1.1%.
Regarding `COc1ccc(N2C=Nn3c(nc4sc5c(c4c3=O)CCCC5)C2)cc1`, the growth inhibition in experiment [1] was 9.55%; in experiment [2] it was 4.2%; in experiment [3], 0.35%; in experiment [4] it was -1.9%; in experiment [5], 4.25%; in experiment [6], -24.4%.
On to `COc1cc2c3c4c1OCc1c5c(cc(c1-4)CC3[N+](C)(C)CC2)OCO5` (stereo not drawn), for which the growth inhibition in experiment [1] was 4.35%; in experiment [2] it was 6.3%; in experiment [3], 8.7%; in experiment [4], 21.1%; in experiment [5], 11.1%; in experiment [6], -52.1%.
On to `CC(O)C1OC(O)C2OC(C)(C)OC12` (stereo not drawn), for which the growth inhibition was 20.1% in experiment [1]; 17.4% in experiment [2]; 16.4% in experiment [3]; -4.35% in experiment [4]; 14.6% in experiment [5]; 7.9% in experiment [6].
Regarding `O=C(c1ccccc1)C(c1ccccc1)N(CCO)CCO` (stereo not drawn), the growth inhibition was -9.8% in experiment [1]; -17.4% in experiment [2]; -2.85% in experiment [3]; -13.4% in experiment [4]; 20.6% in experiment [5]; -17.3% in experiment [6].
In the case of `O=C(Nc1cccc2ccccc12)Oc1cccc2cccnc12`, the growth inhibition in experiment [1] was 98% (active); in experiment [2] it was 96.9% (active); in experiment [3] it was 97.5% (active); in experiment [4], 94% (active); in experiment [5] it was 98.5% (active); in experiment [6], 98% (active).
On to `O=C(O)CN1C(=O)c2ccccc2C1=O`, for which the growth inhibition in experiment [1] was -8.75%; in experiment [2], -15.7%; in experiment [3] it was -5.5%; in experiment [4], -25.7%; in experiment [5] it was -27.6%; in experiment [6], -20.3%.
Take `Cc1cc(O)ccc1N=Nc1ccc(S(=O)(=O)O)cc1`: the growth inhibition in experiment [1] was -26.8%; in experiment [2], -10.2%; in experiment [3], -10.6%; in experiment [4], 2.55%; in experiment [5] it was 4.55%; in experiment [6] it was -12.5%.
On to `C=CCSC(C)=O`, for which the growth inhibition was -3.4% in experiment [1]; -0.05% in experiment [2]; 13.9% in experiment [3]; 7.6% in experiment [4]; -7.8% in experiment [5]; -6.8% in experiment [6].
For `CSC(=Nc1ccc(Br)cc1)NC(=O)c1cc([N+](=O)[O-])cc([N+](=O)[O-])c1`, the growth inhibition in experiment [1] was -33%; in experiment [2] it was 3.4%; in experiment [3] it was 23.1%; in experiment [4], -58%; in experiment [5] it was 6.2%; in experiment [6] it was -18.8%.
`CC(C)(C)[N+](=O)[O-]`: the growth inhibition in experiment [1] is -17.2%; in experiment [2], -27.1%; in experiment [3] it was -10.7%; in experiment [4] it was 4.95%; in experiment [5], 1.4%; in experiment [6], 17.1%.
`CCC(C)(CCC(C)C)c1ccncc1` (stereo not drawn): the growth inhibition was -3.45% in experiment [1]; 9.3% in experiment [2]; -0.05% in experiment [3]; -8.45% in experiment [4]; -0.75% in experiment [5]; 3.05% in experiment [6].
`Cc1c2oc3c(C)ccc(C(=O)NCc4cccnc4)c3nc-2c(C(=O)NCc2cccnc2)c(N)c1=O`: the growth inhibition was 42.6% in experiment [1]; -0.85% in experiment [2]; -6.85% in experiment [3]; 7.55% in experiment [4]; 2.6% in experiment [5]; 13.1% in experiment [6].
`COc1cc(C2=N/C(=C\c3ccc(Cl)c(Cl)c3)C(=O)O2)cc(OC)c1OC`: the growth inhibition was -26.2% in experiment [1]; -14.8% in experiment [2]; 24.6% in experiment [3]; -28.7% in experiment [4]; -4.4% in experiment [5]; 3.95% in experiment [6].
With `CCOC1CS(=O)(=O)CC(OCC)O1` (stereo not drawn), the growth inhibition was 3.35% in experiment [1]; 6.05% in experiment [2]; 4.9% in experiment [3]; -30.6% in experiment [4]; -8.35% in experiment [5]; 13.8% in experiment [6].
On to `[B]C(=O)NC(CC(C)C)C(=O)NCC(=O)NC1c2ccsc2C(=O)C1O` (stereo not drawn) (tested in a mixture with another compound), for which the growth inhibition is -23.5% in experiment [1]; 3.95% in experiment [2]; -23.8% in experiment [3]; -8.45% in experiment [4]; 0% in experiment [5]; 2.05% in experiment [6].
Turning to `Cc1ccc2c(c1)C(=O)c1ccccc1C2=O`, the growth inhibition in experiment [1] is 7.8%; in experiment [2] it was 1.05%; in experiment [3], 1.9%; in experiment [4] it was 11.9%; in experiment [5], 52%; in experiment [6], 6%.
With `COc1cc2c(cc1OC)C(c1ccccc1[N+](=O)[O-])=NCC2`, the growth inhibition in experiment [1] was 0.2%; in experiment [2] it was -0.8%; in experiment [3] it was 29.7%; in experiment [4], 11.7%; in experiment [5], 22.5%; in experiment [6], 15.2%.
Regarding `OC1(C#CC2(O)CCCC2)CCCC1`, the growth inhibition in experiment [1] is -8.9%; in experiment [2], -11.9%; in experiment [3], 15.4%; in experiment [4], -8.05%; in experiment [5], -1.2%; in experiment [6], 23.9%.
As to `CSc1nc2ccc(NCn3c(=O)sc4cc(Br)ccc43)cc2s1`, the growth inhibition in experiment [1] is 1%; in experiment [2], 38.9%; in experiment [3], 4.6%; in experiment [4], 30.9%; in experiment [5], 65.5%; in experiment [6], 42%.

The values above are taken from PubChem BioAssay (NCI).
